The record followed here is PubChem BioAssay (NCI).

Several values for one entry are separate records, joined by “and”; a condition that tells them apart may be missing. Equal entries are not always repeated. The panel holds about 83,000 compounds, 20% with a hit somewhere; the sample as a whole holds those more often.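 96-well plates, one dose, 48 hours. Percent growth reported; active if below 10.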 Activity calls are given as the source filed them.

This experiment concerns HL-60(TB) leukemia. In words: NCI-60 one-dose screen, 48 h (100 = growth as untreated, 0 = no growth, -100 = all killed). The note with it: 10 µM unless noted.
In the case of `O=C(O)c1ccccc1C(=O)OC1CCCC2CCCC21` (stereo not given), the growth was 104% (inactive). Regarding `O=C1C=CC[C@H](/C=C/c2ccccc2)O1`, the growth is 13.5% (inactive) and -34.5% (active). To `CC(=O)Nc1ccc2c(c1)c(NC(C)=O)nn2C(=O)Nc1ccc(Cc2ccccc2)cc1` belongs 93.1% (inactive); to `O=Nc1ccc(Nc2ccccc2)cc1`, -1.72% (active). The figure for `O=C1/C(=C/c2ccccc2[N+](=O)[O-])Oc2ccc(O)c(O)c21` is 4.39% (active); for `Cc1cc(C)n2nc(SCC(=O)Nc3sc4c(c3C(N)=O)CCC4)nc2n1` it is 117% (inactive). The figure for `CCOC(=O)c1ccncc1` is 97.3% (inactive); for `CN(C)c1ncnc2c1nnn2C1OC(CO)C(O)C1O` (stereo not given) it is 4.4% (active).

On to `C/C(=N\N=C(/C)c1cccc([N+](=O)[O-])c1)c1cccc([N+](=O)[O-])c1`, for which the growth was 125% (inactive).

For the molecule `CN1CCN(CCC=C2c3ccccc3Sc3ccc(S(=O)(=O)N(C)C)cc32)CC1`, the growth was 91.3% (inactive) and 80.6% (inactive). With `N#Cc1ccc(-c2ccc3c(c2)NC(=O)/C3=C\c2ccc[nH]2)cc1`, the growth was 101% (inactive). The figure for `Clc1ccc(/C=N\N2CCCCCC2)cc1` is 99.3% (inactive) and 77.3% (inactive); for `N=C(N)c1ccc(-c2ccc(/C=C/c3ccccc3)s2)cc1` it is -39.5% (active).

In the case of `CC1=C(C#N)C(C)(C)C(C#N)=C(C)N1`, the growth is 98.6% (inactive). The figure for `CC(=O)Cc1nsc(NC(=O)c2cc(-c3cc(Cl)cc(Cl)c3)oc2C)n1` is 96.5% (inactive); for `CC1=C(Nc2ccc(N3CCN(C)CC3)cc2)C(=O)c2cncnc2C1=O` it is -26.6% (active). To `CO/N=C/C=C\C(=O)N/C=C/C[C@H]1/C=C/[C@H](O)/C=C\C=C\c2cccc(O)c2C(=O)O1` belongs 23.3% (inactive) and -28.4% (active); to `O=C(CI)NC1Oc2ccccc2-c2oc(=O)c(-c3ccccc3)cc21` (stereo not given), -39.3% (active).

In the case of `COc1ccc(/C=C/C(=O)Nc2ncnc3nc[nH]c23)cc1`, the growth was 78.8% (inactive). For `Cn1cnc2c1c(=O)n(CCC(=O)Nc1ccc(F)cc1)c(=O)n2C`, the growth was 113% (inactive). To `O=C(C(=O)N1CCOCC1)c1ccc(O[C@H]2O[C@H](CO)[C@@H](O)[C@H](O)[C@@H]2O)cc1` belongs 113% (inactive). Regarding `CN(CCNCc1ccccn1)CCNCc1ccccn1`, the growth is 6% (active). To `Nc1ncnc2c1c(-c1ccc(Oc3ccccc3)cc1)nn2C[C@@H]1SSC[C@H]1O` belongs -27.5% (active); to `O=C(Nc1nc2ccc(S(=O)(=O)Nc3ccc(C4(C(F)(F)F)CC4)cc3)cc2[nH]1)c1cnccn1`, -12.2% (active). With `COc1cc(/C=N/Nc2nc3c([nH]2)c(=O)n(C)c(=O)n3C)ccc1O`, the growth was 90.7% (inactive) and 103% (inactive).

`Cc1cn(-c2cc(C(=O)Nc3cccc(C#Cc4cccc5[nH]nc(N)c45)c3)cc(C(F)(F)F)c2)cn1`: the growth was 25.1% (inactive). Take `CS(=O)(=O)c1cccc(-c2c(-c3cccc(OS(N)(=O)=O)c3)nc3sccn23)c1`: the growth was 102% (inactive).

In the case of `Cc1ccc(-c2nc3ccc(Cl)cc3c(=O)n2N2C(=O)CSC2c2ccccc2Cl)cc1` (stereo not given), the growth was 97.1% (inactive). To `O=C(/C=C/c1ccc(F)cc1)c1ccc(Nc2nc(NCCO)nc(Nc3ccc(Cl)cc3)n2)cc1` belongs 98.6% (inactive); to `CCCCNC(=O)CC1=C(C)/C(=C/c2[nH]c(-c3ccc[nH]3)cc2OC)N=C1C`, 12.9% (inactive). Take `Cc1ccc(Nc2ccc(Nc3ccc(C)cc3S(=O)(=O)O)c3c2C(=O)c2ccccc2C3=O)c(S(=O)(=O)O)c1`: the growth was 99.4% (inactive).

As to `COc1cc(NCCCCC(C)N)c2nccc(C)c2c1` (stereo not given), the growth is 96.7% (inactive). Consider `COc1ccc(/C(=C/c2cc(OC)c(OC)cc2[N+](=O)[O-])C(=O)O)cc1`, for which the growth is 98.5% (inactive). Regarding `Cn1ccnc1C(=O)/C=C/c1ccc(CC(=O)Nc2ccc(C(F)(F)F)cc2)cc1`, the growth is -2.06% (active). As to `O=C(COc1cccc(/C=C2\COc3ccc(Cl)cc3C2=O)c1)c1ccc(Cl)cc1`, the growth is 52.7% (inactive). Consider `Cn1cc(-c2nc(-c3c[nH]c4ccncc34)cs2)c2ccccc21`, for which the growth was -41.9% (active). To `O=C(O)CCC(=O)Nc1nnc(-c2ccccc2)s1` belongs 92.2% (inactive); to `Nc1c(C(=O)Nc2ccccc2)sc2nc3c(cc12)CCCCC3`, 10.4% (inactive); to `CN1CCN(C2=Nc3ccccc3Oc3ccc(Cl)cc32)CC1`, 91.8% (inactive). To `CS(=O)(=O)c1ccc(C(=O)N/N=C/c2ccccc2O)cc1` belongs 6.35% (active).
